These results are taken from PubChem BioAssay (EPA / NIEHS).

Assay [1] deals with Sodium/Iodide Symporter (NIS), SLC5A5 (gene 6528). The experiment in a line: CPHEA_Stoker_NIS_Inhibition_RAIU: CPHEA's Radioactive Iodide Uptake (RAIU) Assay for Sodium/Iodide Symporter (NIS) Inhibition, Stoker and Laws Labs (AID 2283841). A digest of the protocol: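 HEK293T cells stably expressing human NIS (hNIS-HEK293T-EPA) were exposed to test chemicals at 0.001–100uM (0.5% final DMSO) with 125I at a final 329pM in HBSS/10mM HEPES pH 7.4. After 2 hours at room temperature and ice-cold washes, intracellular 125I was counted as CPM and normalized to DMSO wells.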

The target in assay [2] is Estrogen receptor (Homo sapiens) (UniProt P03372). The experiment in a line: ATG_hERa_XSP2: Attagene TRANS-FACTORIAL Multi-Species (XSP2) HepG2 Assay for human Estrogen Receptor (ERa) (AID 2283827). A digest of the protocol:
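Trans-activation of exogenous human ERa-Gal4 chimera read in HepG2 as reporter transcript after 24 h exposure; medium included 3 nM 6-alpha-fluorotestosterone and 1.5 nM norgestrel. Quantified by RT-PCR with capillary electrophoresis, positive-direction fitting against DMSO.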

For assay [3], the target named is Peroxisome proliferator-activated receptor gamma (Homo sapiens) (UniProt P37231). The experiment in a line: ATG_hPPARg_XSP2: Attagene TRANS-FACTORIAL Multi-Species (XSP2) HepG2 Assay for human Peroxisome Proliferator-activated Receptor gamma (PPARg) (AID 2283829).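 Further: actives raise reporter mRNA above DMSO so AC50 reflects PPARg activation.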 A digest of the protocol: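 Transient MRTU transfection, HepG2; TRANS format (exogenous NR-Gal4 chimeras). 24 h chemical exposure with 3 nM 6-alpha-fluorotestosterone and 1.5 nM norgestrel present. Readout: reporter mRNA via RT-PCR/CE fluorescence, up-direction vs DMSO.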

Assay [4] addresses mouse Peroxisome Proliferator-activated Receptor gamma (PPARg), Pparg (gene 19016) (UniProt P37238). The experiment in a line: ATG_mPPARg_XSP2: Attagene TRANS-FACTORIAL Multi-Species (XSP2) HepG2 Assay for mouse Peroxisome Proliferator-activated Receptor gamma (PPARg) (AID 2283830).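 Further: hits are gains in reporter mRNA above DMSO so AC50 marks activation.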 A digest of the protocol: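 Multiplexed TRANS reporter readout: after 24 h chemical exposure of transfected HepG2 cells (with 3 nM 6-alpha-fluorotestosterone, 1.5 nM norgestrel present), RNA reverse-transcribed, amplified, 6-FAM-labelled and resolved by capillary electrophoresis; mouse PPARg-Gal4 induction scored against DMSO.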

For assay [5], the target named is Nuclear receptor subfamily 1 group I member 2 (Mus musculus) (UniProt O54915). In words: ATG_mPXR_XSP2: Attagene TRANS-FACTORIAL Multi-Species (XSP1) HepG2 Assay for mouse Pregnane X Receptor (PXR) (AID 2283831). A digest of the protocol: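 Transient HepG2 transfection, multiplexed GAL4-UAS reporters, NR-GAL4 chimeras. 24 h compound exposure. Readout: reporter mRNA, RT-PCR, fluorescent capillary electrophoresis; positive direction vs DMSO baseline.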

For assay [6], the target named is zebrafish Thyroid Hormone Receptor alpha (TRa), thraa (gene 30670) (UniProt Q98867). The experiment in a line: ATG_zfTRa_XSP2: Attagene TRANS-FACTORIAL Multi-Species (XSP1) HepG2 Assay for zebrafish Thyroid Hormone Receptor alpha (TRa) (AID 2283832).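 Further: actives raise zebrafish TRa-Gal4 reporter transcript above DMSO baseline.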 In a few lines:
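HepG2, transient MRTU transfection, exogenous NR-Gal4 chimeras; 24 h dosing; mRNA readout via RT-PCR/CE fluorescence; positive direction vs DMSO.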

Assay [7] in a line: ATG_M_61_XSP2: Attagene TRANS-FACTORIAL Multi-Species (XSP2) HepG2 Assay for M61 Transcription Factor (Internal Marker) (AID 2283835; active means hit-call score of the fitted dose curve at least 0.9, where 1 is the maximum; inactive means score below 0.9;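 further: active means a rise in signal above the DMSO baseline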). A digest of the protocol: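 Internal background marker, read as RT-PCR/capillary-electrophoresis reporter mRNA 24 h post-dose in transiently transfected HepG2 cells. Androgen receptor stimulated with 3 nM 6-alpha-fluorotestosterone plus 1.5 nM norgestrel; gain of signal versus DMSO analysed.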

Assay [8] has as its target human Thyroid hormone Receptor alpha (TRa), THRA (gene 7067) (UniProt P10827). The experiment in a line: ATG_hTRa_XSP2: Attagene TRANS-FACTORIAL Multi-Species (XSP2) HepG2 Assay for human Thyroid hormone Receptor alpha (TRa) (AID 2283838). A digest of the protocol:
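Reporter transcripts were read by RT-PCR with fluorescent primer extension, HpaI digestion and capillary electrophoresis. These came from HepG2 cells carrying multiplexed TRa-Gal4 TRANS constructs, harvested 24 hours after dosing. The medium also held 6-alpha-fluorotestosterone (3 nM) and norgestrel (1.5 nM), and increases were fitted against DMSO.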

Assay [9] has as its target human Thyroid hormone Receptor beta (TRb), THRB (gene 7068) (UniProt P10828). In words: ATG_hTRb_XSP2: Attagene TRANS-FACTORIAL Multi-Species (XSP2) HepG2 Assay for human Thyroid hormone Receptor beta (TRb) (AID 2283840).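 Further: actives raise reporter mRNA so potency reflects agonist-like gain of signal.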 In a few lines:
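Read-out: reporter mRNA induction (RT-PCR, 6-FAM labeling, capillary electrophoresis), gain-of-signal relative to DMSO baseline. Transiently transfected HepG2 TRANS multiplex (NR-Gal4 chimeras, GAL4-UAS reporters), 24 h chemical exposure; medium contained 3 nM 6-alpha-fluorotestosterone plus 1.5 nM norgestrel.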

A short description of assay [10]: CEETOX_H295R_11DCORT_noMTC: CeeTox H295R High-throughput Steroidogenesis Assay for 11-Deoxycortisol (11DCORT), maximum tolerated concentration (MTC) filtered results only (AID 2283911; active means hit-call score of the fitted dose curve at least 0.9, where 1 is the maximum; inactive means score below 0.9). As to conditions: actives raise or lower the signal. A digest of the protocol: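 H295R, OECD 456-based; 10 uM forskolin 48 h → compound (0.1% DMSO) 48 h → medium extracted, 11DCORT by LC-MS/MS. Gain/loss vs DMSO control, all concentrations kept regardless of MTT viability.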

A short description of assay [11]: CEETOX_H295R_OHPREG_noMTC: CeeTox H295R High-throughput Steroidogenesis Assay for OH-Pregnenolone (OHPREG), maximum tolerated concentration (MTC) filtered results only (AID 2283912; active means hit-call score of the fitted dose curve at least 0.9, where 1 is the maximum; inactive means score below 0.9). As to conditions: actives raise or lower the signal. In a few lines:
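Medium 17alpha-hydroxypregnenolone quantified by reverse-phase HPLC-MS/MS after 48 h chemical exposure of forskolin-prestimulated (10 uM, 48 h) H295R, 0.1% DMSO final. Fitting bidirectional relative to DMSO; no maximum-tolerated-concentration filtering applied.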

A short description of assay [12]: CEETOX_H295R_OHPROG_noMTC: CeeTox H295R High-throughput Steroidogenesis Assay for OH-Progesterone (OHPROG), maximum tolerated concentration (MTC) filtered results only (AID 2283914; active means hit-call score of the fitted dose curve at least 0.9, where 1 is the maximum; inactive means score below 0.9). As to conditions: actives raise or lower the signal. A digest of the protocol: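 After 48 h forskolin (10 uM) prestimulation, H295R adrenal cells received test chemical in 0.1% DMSO for 48 h. Medium 17alpha-hydroxyprogesterone was MTBE-extracted and measured by HPLC-MS/MS; gain or loss relative to DMSO, no MTT-based MTC filtering.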

Assay [13] is described as follows: CEETOX_H295R_CORTISOL_noMTC: CeeTox H295R High-throughput Steroidogenesis Assay for Cortisol, maximum tolerated concentration (MTC) filtered results only (AID 2283916; active means hit-call score of the fitted dose curve at least 0.9, where 1 is the maximum; inactive means score below 0.9). The conditions noted are these: actives raise or lower the signal. In a few lines: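 Cortisol secretion measured by LC-MS/MS after 48 h chemical treatment (final 0.1% DMSO) of forskolin-primed (10 uM, 48 h) H295R cells; gain or loss fitted relative to DMSO, without maximum-tolerated-concentration filtering.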

A short description of assay [14]: CEETOX_H295R_CORTIC_noMTC: CeeTox H295R High-throughput Steroidogenesis Assay for Corticosterone (CORTIC), maximum tolerated concentration (MTC) filtered results only (AID 2283917; active means hit-call score of the fitted dose curve at least 0.9, where 1 is the maximum; inactive means score below 0.9). As to conditions: actives raise or lower the signal. In a few lines: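 Human adrenal H295R cells were prestimulated 48 h with 10 uM forskolin, then exposed 48 h to chemical in 0.1% DMSO. Medium corticosterone was MTBE-extracted and quantified by HPLC-MS/MS; bidirectional fits versus DMSO, concentrations not MTC-filtered.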

The nature of assay [15]: CEETOX_H295R_DOC_noMTC: CeeTox H295R High-throughput Steroidogenesis Assay for DOC, maximum tolerated concentration (MTC) filtered results only (AID 2283918; active means hit-call score of the fitted dose curve at least 0.9, where 1 is the maximum; inactive means score below 0.9). The conditions noted are these: actives raise or lower the signal. A digest of the protocol:
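11-Deoxycorticosterone secreted by human adrenal H295R cells quantified by HPLC-MS/MS after 48 h chemical exposure (0.1% DMSO), following 48 h 10 uM forskolin prestimulation. Concentrations not filtered by MTT-derived MTC; bidirectional fitting.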

A short description of assay [16]: CEETOX_H295R_ESTRADIOL_noMTC: CeeTox H295R High-throughput Steroidogenesis Assay for Estradiol, maximum tolerated concentration (MTC) filtered results only (AID 2283919; active means hit-call score of the fitted dose curve at least 0.9, where 1 is the maximum; inactive means score below 0.9). The conditions noted are these: actives raise or lower the signal. In a few lines: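 Readout: dansyl-derivatized estradiol quantified by LC-MS/MS in medium from H295R cells dosed 48 h (0.1% DMSO) following 48 h forskolin (10 uM) prestimulation. Gain or loss of signal fitted against DMSO; no MTC filtering applied.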

Assay [17] is described as follows: CEETOX_H295R_PROG_noMTC: CeeTox H295R High-throughput Steroidogenesis Assay for Progesterone (PROG), maximum tolerated concentration (MTC) filtered results only (AID 2283920; active means hit-call score of the fitted dose curve at least 0.9, where 1 is the maximum; inactive means score below 0.9). As to conditions: actives raise or lower the signal. A digest of the protocol: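 Progesterone secreted into medium was measured by HPLC-MS/MS after MTBE extraction, following 48 h chemical exposure (0.1% DMSO) of forskolin-prestimulated (10 uM, 48 h) H295R adrenal cells. Gain or loss fitted against DMSO; no MTC filtering.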

In assay [18] the test system is frog Estrogen Receptor (ER2), gene 100174814. In words: ATG_frER2_XSP2: Attagene TRANS-FACTORIAL Multi-Species (XSP2) HepG2 Assay for frog Estrogen Receptor (ER2) (AID 2283828). In a few lines:
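Read-out: reporter transcript levels by RT-PCR with 6-FAM primer extension, HpaI digestion and capillary electrophoresis, scored as induction over DMSO control. Transfected HepG2 carrying Xenopus ER2–GAL4 chimera; compounds incubated 24 h.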

The test system of assay [19] is zebrafish Peroxisome Proliferator-activated Receptor gamma (PPARg), gene 557037. The experiment in a line: ATG_zfPPARg_XSP2: Attagene TRANS-FACTORIAL Multi-Species (XSP2) HepG2 Assay for zebrafish Peroxisome Proliferator-activated Receptor gamma (PPARg) (AID 2283833).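 Further: reporter mRNA from a zebrafish PPARg GAL4 chimera measured by RT-PCR and capillary electrophoresis; actives increase reporter signal over DMSO so AC50 reflects activation.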 A digest of the protocol: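 Transfect HepG2 with multiplexed GAL4-UAS reporter constructs; dose chemical 24 h; isolate RNA, reverse-transcribe, PCR-amplify, label and digest reporter products; resolve by capillary electrophoresis. Activity taken as increase over DMSO.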

Assay [20] has as its target frog Thyroid hormone Receptor alpha (TRa), thra-a (gene 397942) (UniProt P15204). The experiment in a line: ATG_frTRa_XSP2: Attagene TRANS-FACTORIAL Multi-Species (XSP2) HepG2 Assay for frog Thyroid hormone Receptor alpha (TRa) (AID 2283839).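 On AC50: AC50 reflects induction of frog TRa-driven reporter mRNA above DMSO baseline.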 In a few lines: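 Read-out: fluorescent reporter-transcript fragments resolved by capillary electrophoresis after RT-PCR and HpaI cut. Human HepG2 liver cells carry a transfected frog TRα-Gal4 chimera driving a UAS reporter; 24 h exposure, DMSO baseline, positive-direction fit.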

Inconclusive results are not listed. Calls of active or inactive are those of the source. How the source made its calls, unless noted: active means hit-call score of the fitted dose curve at least 0.9, where 1 is the maximum; inconclusive means response in the unintended direction; inactive means score below 0.9.

Sequence of human Thyroid hormone Receptor alpha (TRa), THRA (gene 7067) (P10827 whole entry, looked up, the tested form may be a part): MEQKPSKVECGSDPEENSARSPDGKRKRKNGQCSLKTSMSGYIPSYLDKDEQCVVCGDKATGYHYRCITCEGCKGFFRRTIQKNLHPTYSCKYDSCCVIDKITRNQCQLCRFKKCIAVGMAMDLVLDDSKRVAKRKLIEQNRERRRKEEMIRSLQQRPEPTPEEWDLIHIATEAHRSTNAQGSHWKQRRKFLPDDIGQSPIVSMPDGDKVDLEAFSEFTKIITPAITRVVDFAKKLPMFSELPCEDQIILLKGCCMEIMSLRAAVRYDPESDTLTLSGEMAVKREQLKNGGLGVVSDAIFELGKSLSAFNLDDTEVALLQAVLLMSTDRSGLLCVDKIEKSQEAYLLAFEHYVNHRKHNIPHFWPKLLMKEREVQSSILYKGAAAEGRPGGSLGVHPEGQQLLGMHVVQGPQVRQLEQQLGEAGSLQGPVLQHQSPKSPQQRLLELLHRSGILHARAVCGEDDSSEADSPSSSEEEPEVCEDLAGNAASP
Sequence of zebrafish Thyroid Hormone Receptor alpha (TRa), thraa (gene 30670) (Q98867 whole entry, looked up, the tested form may be a part): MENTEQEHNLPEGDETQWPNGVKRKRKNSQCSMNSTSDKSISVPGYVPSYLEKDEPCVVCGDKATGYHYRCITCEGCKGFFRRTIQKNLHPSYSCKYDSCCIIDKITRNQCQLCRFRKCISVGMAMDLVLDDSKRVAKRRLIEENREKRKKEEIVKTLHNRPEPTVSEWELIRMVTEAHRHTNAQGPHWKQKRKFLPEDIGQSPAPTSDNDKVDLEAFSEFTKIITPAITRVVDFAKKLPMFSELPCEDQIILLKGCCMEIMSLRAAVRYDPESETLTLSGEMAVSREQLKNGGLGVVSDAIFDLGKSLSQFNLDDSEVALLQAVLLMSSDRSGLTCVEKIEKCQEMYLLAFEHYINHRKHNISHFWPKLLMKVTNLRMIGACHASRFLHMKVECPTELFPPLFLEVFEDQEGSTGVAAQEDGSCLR
Sequence of Nuclear receptor subfamily 1 group I member 2 (Mus musculus) (O54915 whole entry, looked up, the tested form may be a part): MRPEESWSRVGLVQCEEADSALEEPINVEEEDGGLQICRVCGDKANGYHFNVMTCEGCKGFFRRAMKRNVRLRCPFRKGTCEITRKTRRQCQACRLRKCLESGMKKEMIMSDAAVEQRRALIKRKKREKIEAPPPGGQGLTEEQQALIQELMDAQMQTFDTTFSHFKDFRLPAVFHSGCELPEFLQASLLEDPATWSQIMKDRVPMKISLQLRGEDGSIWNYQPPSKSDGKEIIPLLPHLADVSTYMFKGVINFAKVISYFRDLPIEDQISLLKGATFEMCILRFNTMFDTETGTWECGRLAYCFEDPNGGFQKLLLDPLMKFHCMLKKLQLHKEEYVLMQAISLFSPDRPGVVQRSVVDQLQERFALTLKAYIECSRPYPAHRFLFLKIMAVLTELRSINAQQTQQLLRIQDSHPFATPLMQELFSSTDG
Sequence of Peroxisome proliferator-activated receptor gamma (Homo sapiens) (P37231 whole entry, looked up, the tested form may be a part): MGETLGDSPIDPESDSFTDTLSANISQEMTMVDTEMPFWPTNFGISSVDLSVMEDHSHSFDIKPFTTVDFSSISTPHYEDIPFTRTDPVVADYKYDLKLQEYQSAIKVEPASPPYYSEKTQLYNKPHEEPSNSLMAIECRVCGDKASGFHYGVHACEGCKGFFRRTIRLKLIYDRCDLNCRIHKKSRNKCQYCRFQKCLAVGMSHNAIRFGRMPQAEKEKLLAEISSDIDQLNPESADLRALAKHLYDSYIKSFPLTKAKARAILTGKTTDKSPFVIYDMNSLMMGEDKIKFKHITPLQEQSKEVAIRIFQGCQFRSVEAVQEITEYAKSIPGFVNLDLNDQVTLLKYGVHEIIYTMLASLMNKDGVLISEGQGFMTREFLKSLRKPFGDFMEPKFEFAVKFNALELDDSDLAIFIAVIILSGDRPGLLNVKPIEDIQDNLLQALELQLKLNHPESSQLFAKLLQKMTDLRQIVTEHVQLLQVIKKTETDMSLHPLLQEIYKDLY
Sequence of mouse Peroxisome Proliferator-activated Receptor gamma (PPARg), Pparg (gene 19016) (P37238 whole entry, looked up, the tested form may be a part): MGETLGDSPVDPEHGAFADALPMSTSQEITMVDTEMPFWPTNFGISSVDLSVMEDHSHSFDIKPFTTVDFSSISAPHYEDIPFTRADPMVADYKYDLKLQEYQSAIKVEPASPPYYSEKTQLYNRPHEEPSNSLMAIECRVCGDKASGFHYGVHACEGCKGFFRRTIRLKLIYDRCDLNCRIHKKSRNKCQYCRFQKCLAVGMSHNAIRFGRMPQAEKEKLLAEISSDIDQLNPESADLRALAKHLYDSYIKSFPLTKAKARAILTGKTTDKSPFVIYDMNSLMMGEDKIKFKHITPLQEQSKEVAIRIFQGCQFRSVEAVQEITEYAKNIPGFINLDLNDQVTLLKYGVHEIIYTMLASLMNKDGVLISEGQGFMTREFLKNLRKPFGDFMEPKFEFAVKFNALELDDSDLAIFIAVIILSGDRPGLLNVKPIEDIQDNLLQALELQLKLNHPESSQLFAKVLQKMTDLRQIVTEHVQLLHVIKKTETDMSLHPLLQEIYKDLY
Sequence of human Thyroid hormone Receptor beta (TRb), THRB (gene 7068) (P10828 whole entry, looked up, the tested form may be a part): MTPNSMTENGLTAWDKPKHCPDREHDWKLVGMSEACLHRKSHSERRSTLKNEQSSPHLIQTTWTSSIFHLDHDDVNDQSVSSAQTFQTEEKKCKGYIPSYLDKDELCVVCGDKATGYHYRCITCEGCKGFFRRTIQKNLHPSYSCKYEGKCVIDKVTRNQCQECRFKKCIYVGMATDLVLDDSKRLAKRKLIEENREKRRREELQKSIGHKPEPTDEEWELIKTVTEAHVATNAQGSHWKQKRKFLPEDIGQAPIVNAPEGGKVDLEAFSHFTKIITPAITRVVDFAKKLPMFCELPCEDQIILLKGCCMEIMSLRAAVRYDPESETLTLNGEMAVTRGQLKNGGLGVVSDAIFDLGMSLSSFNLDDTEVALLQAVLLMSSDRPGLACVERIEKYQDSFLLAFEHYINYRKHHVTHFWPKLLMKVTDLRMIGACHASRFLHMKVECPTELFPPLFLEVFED
Sequence of Estrogen receptor (Homo sapiens) (P03372 whole entry, looked up, the tested form may be a part): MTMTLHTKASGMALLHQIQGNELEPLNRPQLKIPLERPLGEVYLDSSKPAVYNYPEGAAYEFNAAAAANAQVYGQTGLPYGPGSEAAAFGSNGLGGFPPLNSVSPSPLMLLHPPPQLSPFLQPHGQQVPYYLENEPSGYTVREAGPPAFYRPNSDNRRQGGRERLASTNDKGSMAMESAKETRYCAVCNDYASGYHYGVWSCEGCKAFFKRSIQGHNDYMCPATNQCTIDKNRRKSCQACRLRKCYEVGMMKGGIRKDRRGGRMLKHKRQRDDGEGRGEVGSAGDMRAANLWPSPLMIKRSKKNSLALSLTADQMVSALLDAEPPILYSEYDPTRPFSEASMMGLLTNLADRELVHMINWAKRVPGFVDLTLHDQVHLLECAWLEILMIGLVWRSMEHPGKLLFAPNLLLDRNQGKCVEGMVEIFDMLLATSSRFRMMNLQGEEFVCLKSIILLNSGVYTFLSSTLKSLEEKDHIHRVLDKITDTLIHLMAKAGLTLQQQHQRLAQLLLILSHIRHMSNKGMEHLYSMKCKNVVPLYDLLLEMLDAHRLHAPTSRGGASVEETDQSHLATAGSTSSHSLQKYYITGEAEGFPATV
Sequence of frog Thyroid hormone Receptor alpha (TRa), thra-a (gene 397942) (P15204 whole entry, looked up, the tested form may be a part): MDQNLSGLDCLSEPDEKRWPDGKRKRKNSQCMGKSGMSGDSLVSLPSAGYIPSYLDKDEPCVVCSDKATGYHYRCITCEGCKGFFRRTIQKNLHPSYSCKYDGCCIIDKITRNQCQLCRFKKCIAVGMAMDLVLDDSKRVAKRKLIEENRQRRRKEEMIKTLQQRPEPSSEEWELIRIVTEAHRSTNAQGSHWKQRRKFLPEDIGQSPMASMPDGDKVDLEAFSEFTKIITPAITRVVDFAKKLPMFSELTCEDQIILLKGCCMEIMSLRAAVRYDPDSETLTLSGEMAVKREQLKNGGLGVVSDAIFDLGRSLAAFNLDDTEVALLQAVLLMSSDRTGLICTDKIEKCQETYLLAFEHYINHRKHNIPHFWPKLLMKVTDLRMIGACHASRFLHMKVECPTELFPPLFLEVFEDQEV

As a reminder, the AC50 is the concentration giving half of the maximal activity seen. In the case of `CC1COC(Cn2cncn2)(c2ccc(Oc3ccc(Cl)cc3)cc2Cl)O1` (stereo not drawn), the AC50 in assay [1] was 11.5 µM (active).
Still for that read-out and setting: the figure for `CCOc1cc(Oc2ccc(C(F)(F)F)cc2Cl)ccc1[N+](=O)[O-]` is 22.1 µM (active).
`CS/C(C)=N/OC(=O)N(C)SN(C)C(=O)O/N=C(\C)SC`: the result in [1] was inactive.
Take `CCCCC(CC)COC(=O)c1ccccc1C(=O)OCC(CC)CCCC` (stereo not drawn): the result in assay [2], in [6], in assay [7], in assay [8], in assay [9] and in assay [10] was inactive. Also, the outcome in assay [11], in assay [12], in assay [13], in assay [14], in [15] and in assay [16] was inactive. The call in assay [17] was inactive. For the same compound, the AC50 was 34.5 µM (active) in assay [3], 9.14 µM (active) in [4] and 0.342 µM (active) in assay [5].
In the case of `Cc1ccc(-c2c(Cl)nc(C#N)n2S(=O)(=O)N(C)C)cc1`, the result in assay [1] was inactive.
For `CCCCNC(=O)OCC#CI`, the compound was classed as inactive in assay [18], in [5], in assay [6], in assay [19], in assay [7] and in assay [8]. The AC50 was 10.6 µM (active) in assay [3], 25.6 µM (active) in [4], 100 µM (active) in [20] and 9.77 µM (active) in assay [1].
For the compound `COC(=O)c1ccccc1C(=O)OC`, the call in assay [10], in assay [11], in assay [12], in assay [13], in assay [14] and in assay [15] was inactive. The call in [16] and in assay [17] was inactive.
Turning to `C=CCC1=C(C)[C@@H](OC(=O)[C@@H]2[C@@H](C=C(C)C)C2(C)C)CC1=O`, the AC50 in assay [1] is 50 µM (active).
`N#CC(CCc1ccc(Cl)cc1)(Cn1cncn1)c1ccccc1` (stereo not drawn): the AC50 in assay [1] is 76 µM (active).
Turning to `CCOP(=S)(OCC)SCn1c(=O)oc2cc(Cl)ccc21`, the AC50 in [2] was 4.26 µM (active); in assay [3] it was 27.9 µM (active); in assay [4] it was 31.3 µM (active); in assay [5], 0.0321 µM (active); in [1] it was 34.5 µM (active). For the same compound, the compound was classed as inactive in [18], in [6], in assay [19], in [7], in assay [8] and in assay [20]. Besides, in assay [9], the outcome was inactive.
On to `N#Cc1nn(-c2c(Cl)cc(C(F)(F)F)cc2Cl)c(N)c1S(=O)C(F)(F)F` (stereo not drawn), for which the AC50 in assay [1] was 26.8 µM (active).
